Data taken from PubChem BioAssay (NCI).
“And” between values parts separate entries of the source, which are not always exact repeats. Equal entries are not always repeated. This is part of a sample that, as a whole, favours compounds with a hit. Of some 83,000 tested, about 20% had one in any assay.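 The test compound was applied at a single concentration to cells in 96-well plates for 48 hours, and percent growth was recorded.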 Values without a mark were called inactive. The source made the active and inactive calls. The calls were made as follows: active = growth percent below 10; inactive = the rest.

Each molecule was assayed on MDA-MB-468 breast (assay: NCI-60 one-dose screen, 48 h (100 = growth as untreated, 0 = no growth, -100 = all killed)). Conditions: 10 µM unless noted.

SMILES | growth
Nc1nc(SC/C=C/CCl)c2[nH]cnc2n1 | 103% and 127%
COc1ccc(-c2nc3c(c(=O)n2C(C)=O)C(c2ccc(Cl)cc2)c2sc4c(Cl)cccc4c2O3)cc1 (centres undefined) | 5.77% (active)
CCOC(=O)C(=O)/C(=C\c1ccc(Cl)cc1)C(=O)N1C(=S)NC(=O)C1CC(C)C (centres undefined) | 90%
COc1ccccc1C1=C(Br)C(=O)c2nc(C)ccc2C1=O | 107%
COc1ccc(C2CC(c3cccc(Nc4ccncc4)c3)=NN2c2cc(Cl)cc(Cl)c2)cc1 (centres undefined) | 43.3%
O=C1OC(=O)C2C1C1(Cl)C(Cl)=C(Cl)C2(Cl)C2C(=O)OC(=O)C21 (centres undefined) | 94.3%
C/C(=N\Nc1ccc(Cl)cn1)c1ccccn1 | -41% (active)
COc1ccc2cc(/C=C3\N=C(c4cc(OC)c(OC)c(OC)c4)OC3=O)c(OC)nc2c1 | 108%
Cc1ccc(S(=O)(=O)N/N=C2\CCCc3ccccc32)cc1 | 95.7%
Cc1cc2nc3c4cc(Cl)ccc4n(CC(=S)NCCN(C)C)c3nc2cc1C | -89.3% (active)
NC1C(N)C(N)C1N (centres undefined) | 122%
COc1ccc(-c2nc3c(c(-c4ccccc4)nn3-c3ccccc3)c(-c3ccc(N4CCOCC4)cc3)c2C#N)cc1 | 97.8%
c1cncc(CNc2ccccc2-c2nnc(Nc3ccc4c(c3)OCCO4)o2)c1 | -0.422% (active)
O=C(CSc1nnc(-c2ccc3nc(-c4ccccc4)[nH]c3c2)o1)Nc1ccc(C(=O)/C=C/c2ccccc2)cc1 | 112%
